The list is not random: actives were taken first. Their share in the collection is about 7.1%.
M1 antagonist: M1 muscarinic receptor (rat) antagonism. B-score at 10 µM. P08482. 3.4% of 64,000 active. CHO-M1 cells, Fluo-4 calcium, ACh EC80 antagonist mode; active compounds read low;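 active means calcium fluorescence response, raw or row-and-column corrected B-score, differing from the plate sample mean either way at a set confidence level, mostly lower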
Target sequence (P08482 whole entry, looked up): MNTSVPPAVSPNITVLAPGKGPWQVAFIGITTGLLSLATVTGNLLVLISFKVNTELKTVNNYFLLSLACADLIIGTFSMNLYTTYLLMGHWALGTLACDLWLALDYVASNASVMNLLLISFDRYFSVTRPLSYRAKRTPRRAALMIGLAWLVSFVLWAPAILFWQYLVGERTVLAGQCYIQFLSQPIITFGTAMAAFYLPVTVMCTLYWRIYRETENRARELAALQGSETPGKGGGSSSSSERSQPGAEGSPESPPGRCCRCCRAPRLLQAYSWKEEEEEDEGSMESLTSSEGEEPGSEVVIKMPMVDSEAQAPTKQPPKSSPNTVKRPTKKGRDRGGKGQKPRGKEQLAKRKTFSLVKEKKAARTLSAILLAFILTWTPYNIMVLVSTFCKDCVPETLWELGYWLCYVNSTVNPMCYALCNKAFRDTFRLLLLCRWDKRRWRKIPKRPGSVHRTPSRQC
M1 agonist: activates the M1 muscarinic receptor. B-score at 10 µM. AID 626. CHO-M1 cells, Fluo-4 calcium fluorescence, agonist mode; active compounds read high. 3% of 64,000 active;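 active means fluorescence rise, raw or as B-score row- and column-corrected plate score, outside the 99.7% band of its plate's samples, either direction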
Cav32 inh: blocks human Cav3.2 T-type calcium channel | O95180 | B-score at 10 µM | Cav3.2-expressing cells, Fluo-4 calcium fluorescence FDSS; active compounds read low | 4% of 100,000 active | AID 449739;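 active means single-dose well whose peak fluorescence ratio is a statistical outlier from its plate by either plate-standardised score or position-corrected B-score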
PTK2B oligo ant: antagonists of human Pyk2 oligomerization; Q14289; Q293 cells, Pyk2 FERM NanoBiT luminescence; active compounds read low; z-score (the deposit names both 25 µM and 10 µM); 0.83% of 99,000 active;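 active means Z-score of -3 or lower, scaled per plate to the spread of control and sample wells; inactive means z-score above -3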;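 further: negative z-score means lost luminescence so less FERM oligomerization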
M1 agonist conf: rat M1 muscarinic agonism, confirmation. shares compounds with M1 agonist. CHO-M1 cells, Fluo-4 calcium fluorescence, agonist mode; actives lie on both sides. fluorescence change (max-min) at 10 µM. 19% of 1,700 active. AID 1488;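 active means fluorescence change differs from the solvent-only DMSO control mean at a set confidence level in both duplicate runs; inconclusive means differs from solvent-only control mean in just one of two runs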;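 further: an EC20 dose of acetylcholine follows compound addition during the same imaging run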
M4 ag counter: rat M4 muscarinic agonism, M1 counter-screen; 9% of 1,700 active; shares compounds with M1 agonist; AID 1741; fluorescence change (max-min) at 10 µM; CHO M4/Gqi5 cells, Fluo-4 calcium fluorescence, agonist mode; actives lie on both sides;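 active means fluorescence change differing from the plate's solvent-only control wells at 99.7% confidence in both duplicates, whether higher or lower; inconclusive means differs from solvent controls in only one of two duplicates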
Hits are given with their value; . = inactive; ? = inconclusive; / = not tested or not shown.

SMILES	M1 antagonist	M1 agonist	Cav32 inh	PTK2B oligo ant	M1 agonist conf	M4 ag counter
O=C(Nc1ccc2c(c1)OCO2)c1cccc2c1C(=O)N(Cc1cccnc1)C2	.	.	.	.	/	/
Cc1occc1C(=O)NCc1ccccn1	.	2.22	.	.	.	.
CN(C)CCNc1nc2c(c(=O)[nH]c(=O)n2C)n1CC(O)COc1ccc(Cl)cc1Cl (centres undefined)	.	4.2	.	.	.	.
COc1cc(/C=C/C(=O)CC(=O)/C=C/c2ccc(O)c(OC)c2)ccc1O	.	164	-4.2	/	367	401
Cc1sc2nc(CSc3nc4ccccc4c(=O)n3CCCN3CCOCC3)[nH]c(=O)c2c1C	.	11	.	.	.	.
CC(C)(C)c1csc(NC(=O)c2ccc3nccnc3c2)n1	/	/	.	.	/	/
c1ccc(-n2nnc(-c3cccnc3)n2)cc1	/	/	.	/	/	/
O=C(CCCn1c(=O)c2sccc2n(CC(=O)OCc2ccccc2)c1=O)NCc1ccco1	.	4.68	.	.	-28.4	-72.1
Cc1cccc(NC(=O)CN2C(=O)COc3ccc(Cl)cc32)c1	.	.	.	.	/	/
Cc1nn(-c2ccccc2)c(C)c1C(=O)OCC(=O)c1c(N)n(CC(C)C)c(=O)n(C)c1=O	.	4.06	-3.84	.	.	.
Cc1ccc(C)c(N2CCN(C(=O)c3ccc(CS(=O)(=O)c4ccccc4C)o3)CC2)c1	.	2.82	/	.	.	.
CCOC(=O)c1c(C)oc2c1c(C(c1ccncc1)N1CCOCC1)c(O)c1ccccc12 (centres undefined)	.	3	.	/	?	.
CCOC(=O)C1C(=O)C=C(c2ccc(Br)cc2)CC1c1ccco1 (centres undefined)	/	/	.	.	/	/
C=CCC(COCc1ccccc1)NS(=O)(=O)c1ccccc1Br (centres undefined)	/	/	.	/	/	/
CCn1c(COc2ccccc2C)nnc1SCC(=O)CC(=O)Nc1ccccc1	2.7	3.26	-4.99	.	?	.
Cc1c(C(=O)NCCC2=CCCCC2)oc2ccc(S(=O)(=O)N3CCC4(CC3)OCCO4)cc12	.	9	-5.6	.	.	?
CN1C(=O)/C(=C/c2cn(CC(=O)N3CCCCC3)c3ccccc23)c2ccccc21	/	/	.	/	/	/
Cn1c(CC2C(=O)Nc3ccc(Br)cc32)nc2ccccc2c1=O (centres undefined)	.	1.98	/	.	?	.
Cc1cc2n(n1)C(c1ccccc1)CC(c1ccc(Br)cc1)=N2 (centres undefined)	/	/	/	.	/	/
COc1cc(OC)c(C2C(C#N)=C(N)Oc3cc(C)n(CCCN4CCOCC4)c(=O)c32)cc1OC (centres undefined)	.	.	.	.	/	/
COc1c(C(=O)Nc2ccc(Cc3ccncc3)cc2)ccc2ccccc12	/	/	/	.	/	/
C=CCOC(=O)C1=C[C@H](c2coc3ccccc3c2=O)[C@@H](CCCO)[C@H](OCC)O1	/	/	.	/	/	/
CCc1nn(C(C)C(=O)NCCN2CCN(c3cccc(C)c3C)CC2)c(=O)c2cc3occc3n12 (centres undefined)	.	3.79	.	.	?	.
CC(C)CC(C(=O)Nc1oc(-c2ccco2)c(-c2ccco2)c1C#N)N1C(=O)c2ccccc2C1=O (centres undefined)	-1.94	12.6	.	.	.	.
CC(=O)C1=C(O)C(=O)N(Cc2cccnc2)C1c1ccc(Cl)cc1Cl (centres undefined)	.	.	.	.	/	/
SMILES	M1 antagonist	M1 agonist	Cav32 inh	PTK2B oligo ant	M1 agonist conf	M4 ag counter
COc1ccc(-c2c3c(=O)n(C)c(=O)n(C)c3cn2-c2ccccc2)cc1	.	2.2	/	.	?	.
C[C@@]12CCC=C[C@H]1[C@H](c1ccc(F)c(/C=C/c3ccccc3)c1)N(Cc1ccccc1)C2=O	/	/	.	/	/	/
N#C/C(C(N)=O)=c1/ccc2c(c1)N1C3=C(CCCC3)CC3CCCCC31N=2 (centres undefined)	.	5.2	.	/	.	.
CCOC(=O)N1CCN(S(=O)(=O)c2ccc(F)c(C(=O)Nc3cccc(Cl)c3C)c2)CC1	/	/	/	.	/	/
c1cc2c3c(cccc3c1)C(N1CCCCCC1)=N2	/	/	/	.	/	/
COCC(=O)NC(c1ccccc1)c1ccccc1	.	13	.	.	.	.
CCCCCCOC(=O)Nc1ccc(S(=O)(=O)Nc2cccc([N+](=O)[O-])c2)cc1	/	/	/	.	/	/
Cc1ccc(-n2c(O)c(/C=N/n3cnnc3)c3ccccc3c2=O)cc1	.	26	.	.	121	.
Cc1onc(-c2ccccc2Cl)c1C(=O)Nc1cccc(-c2nc3ncccn3c2C)c1	-2.29	3.25	/	.	?	.
Cc1ccc(C(c2nnnn2C(C)(C)C)N2CCN(C3CCCC3)CC2)cc1 (centres undefined)	.	.	/	.	/	/
COc1cccc(C2C=C(c3cccs3)Nc3ncnn32)c1OC (centres undefined)	.	8.1	.	.	.	.
Cc1ccc2c(c1)c1nc3ccccc3nc1n2CCN1CCOCC1	.	7.15	.	.	.	.
O=C(NCCNC(=O)c1cc(OCC(F)(F)F)ccc1OCC(F)(F)F)Nc1ccc(OC(F)(F)F)cc1	/	/	.	.	/	/
COCCCN1C(=O)c2[nH]nc(-c3ccccc3O)c2C1c1ccc(Cl)cc1 (centres undefined)	/	/	.	.	/	/
CCOCCCNC(=O)N[C@@H](C)C(=O)OC	.	.	.	.	/	/
Cc1ccccc1OCC(O)Cn1c(SC(C)C)nc2c1c(=O)[nH]c(=O)n2C (centres undefined)	.	6.9	.	.	.	.
N#C/C(C(=O)NCc1ccco1)=C1/SC(Cc2ccc(F)cc2)C(=O)N1c1ccccc1 (centres undefined)	.	2.4	.	.	.	?
COc1ccc(OC)c(NC(=O)C2CCCN(S(=O)(=O)c3cccc4cccnc34)C2)c1 (centres undefined)	.	5	.	/	-33	.
CCn1c(N2CCC(Cc3ccccc3)CC2)nc2c1c(=O)[nH]c(=O)n2C	.	5.4	/	.	?	.
COC(=O)c1c(NC(=O)CN2CCN(c3ccccc3)CC2)c2c(C)cccc2n1C	.	4.5	.	.	-25	?
N#Cc1nc(COc2ccccc2)oc1N1CCN(c2cccc(Cl)c2)CC1	.	4.1	.	.	122	?
C/C(=N\NC(=O)c1nonc1N)c1cccs1	/	/	/	.	/	/
COCCN(C(=O)COc1ccc(Cl)cc1)c1nnc(-c2cccnc2)s1	/	/	.	.	/	/
COC(=O)c1ccc(CS(=O)(=O)c2ccccc2C)o1	.	.	.	.	/	/
CCOc1ccc(C2C=C(c3ccc(F)cc3)Nc3ncnn32)cc1 (centres undefined)	.	25	.	.	146	.
SMILES	M1 antagonist	M1 agonist	Cav32 inh	PTK2B oligo ant	M1 agonist conf	M4 ag counter
Cc1cc(C)n(-c2nc3c(c(=O)n(C)c(=O)n3C)n2Cc2cccc(Br)c2)n1	.	.	/	/	/	/
Cc1oc(-c2ccc(Cl)cc2)nc1CN1CCC(C(=O)N2CCN(Cc3ccccc3)CC2)CC1	.	.	/	/	/	/
c1coc(CNc2ncnc3nc[nH]c23)c1	.	.	.	/	/	/
CCCCCC(=O)Nc1cccc(-c2nc3ncccc3o2)c1	.	4	.	.	.	.
Cc1ccc(C2CC(=O)NC(SCC(=O)Nc3nccs3)=C2C#N)cc1 (centres undefined)	/	/	.	.	/	/
CCOc1ccc(S(=O)(=O)n2ccc(C)n2)c2ccccc12	.	13	.	.	.	.
O=c1c2ccccc2c(C=NC2CCS(=O)(=O)C2)c(O)n1-c1ccccc1 (centres undefined)	.	.	.	.	/	/

Screening data (PubChem)
